# From PubChem
# hcDAF12 agonist: H. contortus DAF-12 nuclear receptor activators, primary screen, cell-based, luminescence, HEK293, lit1-tk-luc reporter; HEK293 hcDAF-12 lit1-tk-luc reporter; 0% DMSO, 100% Δ7-dafachronic acid; AID 652067, 2013; activation, % at 6.8 µM; hit rate 1.4% among 370,000;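 active = activation above the mean of all tested compounds plus 3 SD, cut at about 5.5% in these data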;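 note: 100% = response to 3 µM Δ7-dafachronic acid high control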
# hgDAF12 agonist: H. glycines DAF-12 receptor agonists, primary screen, cell-based, luminescence, HEK293, GAL4 fusion, UAS-luciferase. Nuclear hormone receptor DAF-12 (Heterodera glycines), GAL4 fusion. HEK293 GAL4-hgDAF12 UAS-luciferase reporter, agonist luminescence; normalized to butyrate control. activation, % at 6.8 µM. hit rate 1.8% among 370,000. AID 687014, 2013;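 active = activation above a cutoff set at the mean of all screened compounds plus 3 SD, cut at about 10% in these data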;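 note: 0% = DMSO wells and 100% = sodium butyrate wells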
# DAX1 inh: DAX1 (NR0B1) inhibitors on StAR promoter, primary screen, cell-based, luminescence, SF-1 (NR5A1), full-length DAX-1 | HEK293T StAR-luciferase reporter, SF-1/DAX-1 repression relief | inhibition, % at 6.8 µM | hit rate 1.1% among 370,000 | AID 652010, 2013;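 active = inhibition above the mean over all tested compounds plus 3 SD, cut at about 3.6% in these data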;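 note: 0% = DAX-1 cells with DMSO and 100% = cells lacking DAX-1 with DMSO; higher inhibition means more luminescence from relief of DAX-1 repression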
# SMARCA2 activ: SMARCA2 (BRM) function activators, primary screen, cell-based, luminescence, high throughput. hit rate 1% among 370,000. AID 652017, 2013. activation, % at 9.1 µM. MG213 cells, MMTV-luciferase reporter, dexamethasone, overnight; in the data active = activation above about 7.8%;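 note: 0% = vehicle wells and 100% = reference activator wells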
# ssDAF-12 act: S. stercoralis DAF-12 nuclear receptor activators, primary screen, cell-based, luminescence, HEK293, GRIP1 co-expression, lit1-tk-luc; Nuclear hormone receptor DAF-12 (Strongyloides stercoralis); HEK293 ssDAF-12/GRIP1 lit1-tk-luc reporter; % of 3 µM dafachronic acid response; activation, % at 6.8 µM; hit rate 1% among 370,000; AID 652126, 2013;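 active = activation above the mean over all tested compounds plus 3 SD, cut at about 0.9% in these data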;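 note: 0% = DMSO-only wells and 100% = 3 µM delta7-dafachronic acid wells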
# LXR ag: LXR agonists, Gal4 luciferase reporter, confirmation, counter-screen for hcDAF-12 agonist project, cell-based, luminescence, HEK293, H. contortus campaign | shares compounds with hcDAF12 agonist | HEK293 Gal4-LXR tk-luc reporter, 24 h; normalized: DMSO 0%, positive control 100% | activation, % at 6.8 µM | 3,400 tested, under 10 active | AID 743027, 2013;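 active = mean percent activation of the reporter above a cutoff set as the average over tested compounds plus their standard deviation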
# Target sequence (P55055 whole entry, looked up, the tested form may be a part): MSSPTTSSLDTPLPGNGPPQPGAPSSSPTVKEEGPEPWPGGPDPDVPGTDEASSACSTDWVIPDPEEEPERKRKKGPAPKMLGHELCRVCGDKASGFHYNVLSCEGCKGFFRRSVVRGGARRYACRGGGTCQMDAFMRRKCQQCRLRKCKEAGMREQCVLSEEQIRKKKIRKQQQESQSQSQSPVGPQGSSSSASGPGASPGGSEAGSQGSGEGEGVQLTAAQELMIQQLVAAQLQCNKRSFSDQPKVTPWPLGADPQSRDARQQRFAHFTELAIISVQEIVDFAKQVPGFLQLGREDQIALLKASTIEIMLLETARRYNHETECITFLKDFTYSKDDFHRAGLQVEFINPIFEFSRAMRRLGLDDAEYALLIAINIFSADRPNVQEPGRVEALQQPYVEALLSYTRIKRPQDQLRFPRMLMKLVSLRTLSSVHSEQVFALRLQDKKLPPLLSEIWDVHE
# hcDAF12 ag: H. contortus DAF-12 receptor agonists, confirmation, cell-based, luminescence, HEK293, lit1-tk-luc, triplicate | shares compounds with hcDAF12 agonist | HEK293 hcDAF-12 lit1-tk-luc reporter; % of Δ7-dafachronic acid response | activation, % at 6.8 µM | hit rate 61% among 3,400;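 active = mean activation across triplicate tests above the threshold derived from the earlier primary screen, cut at about 5.5% in these data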;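 note: 0% = DMSO only wells and 100% = 3 µM Δ7-dafachronic acid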
# hgDAF12 conf: H. glycines DAF-12 receptor agonists, confirmation, cell-based, luminescence, HEK293, GAL4-LBD fusion | hit rate 80% among 3,300 | activation, % at 6.8 µM | HEK293 GAL4-hgDAF12 luciferase reporter, agonist mode; percent of butyrate response | shares compounds with hgDAF12 agonist;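 active = mean activation over triplicate wells above the hit cutoff derived from the earlier primary screen, cut at about 11% in these data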;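 note: 0% = DMSO low control and 100% = 2 mM sodium butyrate high control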
# LXRb DAF12 ctr: LXR agonists, Gal4 luciferase reporter, confirmation, counter-screen for hgDAF-12 agonist project, cell-based, luminescence, HEK293, H. glycines campaign. AID 743051, 2013. 24 h. activation, % at 6.8 µM. 3,300 tested, under 10 active. shares compounds with hgDAF12 agonist;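 active = mean activation of the triplicate above a set limit carried over from the primary screen, none filed active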
# An asterisk follows results filed as active; . = no result given. In the library only some 4.2% were active in any assay of this set; here they are far more common.
SMILES,hcDAF12 agonist,hgDAF12 agonist,DAX1 inh,SMARCA2 activ,ssDAF-12 act,LXR ag,hcDAF12 ag,hgDAF12 conf,LXRb DAF12 ctr
O=C(Nc1ccc(Cl)cc1)[C@@H]1[C@@H]2C(=O)N(c3cccc(F)c3)C(=O)[C@@H]2[C@H]2C=CC=NN21,1,2,0,-2,-1,.,.,.,.
O=C(CCCc1ccccc1)NC12CC3CC(CC(C3)C1)C2,8.4*,17*,2,6,1.2*,1,6.9*,15*,1
C=CCN1C(C(=O)OC)CN(Cc2cn(Cc3ccc(C)cc3)nn2)CCS1(=O)=O (stereo unspecified),-1,-2,0,2,-1,.,.,.,.
COc1ccc(CC(=O)NCc2cn3ccsc3n2)cc1,-1,-1,0,3,-1,.,.,.,.
S=C(Nc1ccc(Cl)cc1)c1nc2ccccc2[nH]1,7.3*,18*,4,5,0,1,6.5*,16*,1
Cc1nn(-c2ccccc2)c(C)c1/C=N\NC(=O)CSc1nc2ccccc2n1Cc1ccc(Cl)cc1,-1,1,0,2,-1,.,.,.,.
O=[N+]([O-])c1ccccc1-c1cc(-c2ccccc2O)n[nH]1,7.9*,16*,2,3,1,1,4,13*,0
CC(OC(=O)c1ccccc1C(=O)N(C)c1ccccc1)C(=O)Nc1ccc(C(N)=O)cc1 (stereo unspecified),0,0,0,-3,-1,.,.,.,.
C=CCn1c(COc2ccccc2)nnc1SCC(=O)Nc1ccc(S(=O)(=O)Nc2cc(C)nc(C)n2)cc1,2,3,0,-2,-1,.,.,.,.
CCOC(=O)/C(C#N)=C/C=C1/C=CC=CN1C,-1,4,0,3,-1,.,.,.,.
Cc1cccc(Nc2n[nH]c(C)c2[N+](=O)[O-])c1,6.8*,14*,3.7*,4,0,1,5.8*,14*,1
Cc1ccc(NC(=O)NCCCN2CCCC2=O)cc1,0,1,1,0,-1,.,.,.,.
O=C(CSc1ncnc2ccccc12)c1cccs1,16*,19*,1,5,2.4*,1,8.8*,17*,1
CCCCC(=O)N1CCC(NS(=O)(=O)c2ccc3c(c2)CCN3C(C)=O)CC1,-1,-2,-2,-5,-2,.,.,.,.
Nc1cc(-c2nc3ncccc3o2)ccc1Cl,12*,14*,3,3,1.4*,1,8.3*,10,0
O=C(CNC(=O)c1ccccn1)N/N=C/c1ccccc1,1,1,-1,3,-1,.,.,.,.
COc1cccc(OCc2cc(C(=O)NC3CCOCC3)no2)c1,3,7,3,3,-1,.,.,.,.
COc1ccc(-c2cc3ccc(OC)cc3cn2)cc1,9.9*,21*,4.2*,7,1.1*,2,12*,18*,1
COC(=O)c1cc(S(=O)(=O)N2CCN(c3ccccc3Cl)CC2)cn1C,-2,0,-2,-6,-1,.,.,.,.
Fc1ccccc1Nc1nc2ccccc2o1,8.2*,16*,3,6,1,2,9.0*,19*,1
CN(C)c1ccc(Nc2nc(-c3cccnc3)cs2)cc1,12*,18*,2,4,1.3*,2,9.7*,23*,1
COc1ccc(NC(=O)C2Cc3c(-c4ccc(Cl)cc4)ccnc3O2)cn1 (stereo unspecified),-3,-1,-1,-7,-2,.,.,.,.
Nc1cccc2c1C(=O)N(CCOc1ccc(F)cc1)C2=O,11*,17*,3,2,0,2,9.3*,18*,1
COc1ccc(NC(=O)COC(=O)/C=C/c2ccccc2[N+](=O)[O-])cc1,-1,-1,0,-2,-1,.,.,.,.
O=C(N/N=C/c1c[nH]c2ccccc12)c1cc(-c2ccc3ccccc3c2)n[nH]1,7.9*,25*,-1,5,0,0,2,5,0
SMILES,hcDAF12 agonist,hgDAF12 agonist,DAX1 inh,SMARCA2 activ,ssDAF-12 act,LXR ag,hcDAF12 ag,hgDAF12 conf,LXRb DAF12 ctr
CC(=O)c1cccc(NC(=O)c2ccccc2-c2ccccc2C(=O)O)c1,-1,0,-1,-1,-1,.,.,.,.
Fc1cccc(/C=N/Nc2nncc3ccccc23)c1,12*,21*,3,3,1.5*,2,14*,23*,1
CCCC(=O)Nc1sc2c(c1C#N)CCCC2,1,6,1,2,-1,.,.,.,.
COc1ccc(C(=O)c2coc3ccc(OC(C)=O)cc23)cc1,7.3*,14*,2,4,0,2,8.1*,23*,1
COC(=O)c1cc2c(c3c4cc(C)ccc4n(S(=O)(=O)c4ccc(C)cc4)c13)C(=O)N(Cc1ccccc1)C2,0,-2,0,-4,-1,.,.,.,.
COC(=O)C1=C(C)N(Cc2ccccc2C(F)(F)F)C(=NCc2ccc3c(c2)OCO3)NC1c1cccc(Cl)c1 (stereo unspecified),2,2,-1,-1,0,.,.,.,.
CC1(C)Cc2c(sc(NC(=O)c3ccc(C(=O)c4ccccc4)cc3)c2C(N)=O)C(C)(C)N1,0,-3,-3,-2,-2,.,.,.,.
CC(C)NC(=O)c1cc(-c2ccc3c(c2)OCO3)on1,6.6*,14*,3,3,0,1,5,14*,1
Cc1ccc2nc(-c3ccc(O)cc3)oc2c1,9.0*,19*,3,3,2.2*,2,7.2*,21*,1
Nc1ccc(-c2nc3ccc(N)cc3s2)cc1,7.5*,19*,1,1,1.1*,1,8.3*,16*,1
